GDH-TPI counter-1 = GDH-TPI coupling enzyme inhibitors, primary screen, artefact control for M. tuberculosis FBA inhibitor project, biochemical, absorbance, full deck. GDH-TPI coupled enzyme counterscreen, NADH absorbance. inhibition, % at 4.8 µM. actives 1.2% (n = 360,000); in the data active means inhibition above about 30%;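 further: 0% = DMSO wells and 100% = wells lacking the enzyme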
BioA inh = M. tuberculosis BioA enzyme inhibitors, primary screen, biochemical, plate reader, single point, HTS. 7,8-diaminopelargonic acid synthase BioA (Mycobacterium tuberculosis). purified M. tuberculosis BioA enzyme. inhibition, % at 9.99 µM. actives 0.096% (n = 360,000). AID 602481, 2012; in the data active means inhibition above about 40%
Mtb FBA inh = Mtb FBA enzyme inhibitors, primary screen, biochemical, fluorescence, strain H37Rv | Fructose-bisphosphate aldolase (Mycobacterium tuberculosis (strain ATCC 25618 / H37Rv)), … | purified M. tuberculosis FBA, fluorescence read-out | inhibition, % at 1 µM | actives 2.3% (n = 360,000);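 further: 0% = vehicle and 100% = reference inhibitor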
Target sequence (P9WQA3 whole entry, looked up): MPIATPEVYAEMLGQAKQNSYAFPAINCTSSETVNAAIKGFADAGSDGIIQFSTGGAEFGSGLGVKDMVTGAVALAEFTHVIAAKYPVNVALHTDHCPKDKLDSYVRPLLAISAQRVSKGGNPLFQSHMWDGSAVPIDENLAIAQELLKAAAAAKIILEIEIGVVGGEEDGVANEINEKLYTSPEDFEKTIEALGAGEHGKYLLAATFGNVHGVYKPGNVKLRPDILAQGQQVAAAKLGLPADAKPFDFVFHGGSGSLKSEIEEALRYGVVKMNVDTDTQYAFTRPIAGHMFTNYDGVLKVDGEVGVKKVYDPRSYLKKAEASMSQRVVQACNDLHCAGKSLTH
3CLpro inhibitor = SARS-CoV 3CLpro protease inhibitors, primary screen, biochemical, quenched FRET; recombinant SARS-CoV 3CLpro, quenched FRET peptide cleavage; inhibition, % at 6 µM; actives 0.14% (n = 290,000); AID 1706, 2009; in the data active means inhibition above about 12%
FadD28 binding = inhibitors of FadD28 bisubstrate probe binding, primary screen, biochemical, fluorescence polarization, single point | inhibition, % at 12.5 µM | Mycobacterium tuberculosis FadD28 fatty-acid-AMP ligase | actives 0.22% (n = 360,000) | AID 588549, 2011; in the data active means inhibition above about 8.5%, passing the limit was not always enough
Mtb FBA inh conf = M. tuberculosis aldolase blockers, biochemical, fluorescence, strain H37Rv, confirmation; actives 78% (n = 5,600); shares compounds with Mtb FBA inh; purified M. tuberculosis FBA, fluorescence read-out; inhibition, % at 1 µM;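 further: 0% = vehicle wells and 100% = reference inhibitor wells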
GDH-TPI counter-2 = GDH-TPI coupling enzyme inhibitors, artefact control for M. tuberculosis FBA inhibitor project, biochemical, fluorescence, high throughput. AID 652141, 2013. GDH-TPI coupled enzyme counterscreen. inhibition, % at 1 µM. shares compounds with Mtb FBA inh. actives 81% (n = 5,600); in the data active means inhibition above about 10%
GDH-TPI dose = GDH-TPI coupling enzyme inhibitors, dose response, artefact control for M. tuberculosis FBA inhibitor project, biochemical, fluorescence, IC50 | shares compounds with Mtb FBA inh | GDH-TPI coupled enzyme assay, artifact counterscreen | IC50, µM | actives 79% (n = 170) | AID 652145, 2013; call rule not given here
The depositor's hits bear a star; i = inactive; / = no result shown; + = active, no number. Hits are enriched below; roughly 3.1% of the tested compounds scored in any of these assays. Unless noted, no stated cut-off is given here; in the data, active means inhibition above about 27%; inactive means the rest.

SMILES	GDH-TPI counter-1	BioA inh	Mtb FBA inh	3CLpro inhibitor	FadD28 binding	Mtb FBA inh conf	GDH-TPI counter-2	others
CCc1cc(=O)oc2cc(C)cc(OCC(=O)NC(Cc3c[nH]c4ccc(O)cc34)C(=O)O)c12 (configuration not stated)	8	1	12	4	1	/	/
CCOC(=O)Nc1nnc(-c2cccc(OC)c2)s1	10	-1	98*	-8	0	+	178*
C[C@@H]1CN([C@@H](C)CO)C(=O)c2cc(NS(=O)(=O)c3ccc(Cl)cc3)ccc2O[C@@H](C)CCCCO[C@@H]1CN(C)C(=O)Nc1ccc(C(F)(F)F)cc1	/	0	/	/	/	/	/
CC1=NCCc2c1[nH]c1cc(O)ccc21	27	i	74*	/	-1	94*	48*
CN(C)c1ccc(/C=N/NC2=NS(=O)(=O)c3ccccc32)cc1	23	-2	-5	-3	-1	/	/
O=C(C[C@H]1CC[C@H]2[C@@H](COC[C@H](O)CN2C(=O)Cc2ccccc2)O1)NC1Cc2ccccc2C1	/	-3	/	/	/	/	/
Cc1csc(NC(=O)c2cc3c(s2)-c2ccccc2OC3)n1	19	-1	39*	7	-5	123*	102*
C[C@H]1CN([C@@H](C)CO)C(=O)Cc2cc(NS(=O)(=O)c3ccc(F)cc3)ccc2O[C@H]1CN(C)S(=O)(=O)c1cn(C)cn1	/	-2	/	/	/	/	/
COc1ccc(/C=C2\SC(=Nc3ccccc3Cl)NC2=O)c(OC)c1	17	-1	-5	/	-2	/	/
O=c1ccc(/C=C/c2ccccc2)nn1Cc1ccccc1	11	1	25	2	-6	/	/
CCc1ccc(-n2nc3cc(C)c(N)cc3n2)cc1	5	-1	56*	2	-4	63*	69*
Cc1ccc(-c2cc3nc(-c4ccccc4)cc(N4CCC5(CC4)OCCO5)n3n2)cc1	16	-2	33*	5	1	+	+
COc1ccc2cc(C(=O)C3CCCN(C(=O)c4cnccn4)C3)ccc2c1 (configuration not stated)	13	2	88*	2	0	55*	45*
CC1(C)Cc2c(c(-c3ccco3)nc3sc4c(NCCCO)ncnc4c23)CO1	48*	-2	37*	-1	-14	43*	24*
CC(C)NC(=O)N(C)C[C@H]1Oc2cc(Br)ccc2S(=O)(=O)N([C@@H](C)CO)C[C@@H]1C	/	-1	/	/	/	/	/
COc1ccc2[nH]c(C(=O)O)c(CCNC(C)=O)c2c1	14	2	49*	4	0	125*	106*
CC=Cc1ccc2n(c1=O)C[C@H]1[C@H](CO)[C@@H](C(=O)N3CCCCC3)N(CC3CC3)[C@@H]21 (mixture of isomers)	/	-3	/	/	/	/	/
CN1C(=O)c2cc(NC(=O)C3CCCCC3)ccc2OC[C@H]2O[C@H](CC(=O)NCCc3ccncc3)CC[C@@H]21	/	-1	/	/	/	/	/
Cc1ccccc1C1N=C2Oc3ccccc3C=C2C(=O)N1 (configuration not stated)	/	/	96*	/	-2	70*	52*
O=C1NC(=O)c2cc(NC(=O)C3CCCO3)ccc21 (configuration not stated)	6	-2	38*	-4	-1	11	0	GDH-TPI dose=4.2*
C[C@@H]1CCCCO[C@H](CN(C)Cc2ccc3c(c2)OCO3)[C@H](C)CN([C@H](C)CO)C(=O)c2cc(NS(=O)(=O)c3ccccc3)ccc2O1	/	1	/	/	/	/	/
C=CCn1c(CCC(=O)O)ccc1-c1ccc(OC)cc1	2	6	4	0	2	/	/
Nc1nc(-c2ccc(-c3ccccc3)cc2)cs1	3	/	33*	4	0	+	+
CC1=CN2CC(O)CN=C2C=C1 (configuration not stated)	5	-1	38*	-8	-3	128*	97*
CCCc1cc(=O)oc2cc(C)cc(OCC(=O)Nc3ccc(CN4CCOCC4)cc3)c12	10	-3	43*	4	-3	2	-5
SMILES	GDH-TPI counter-1	BioA inh	Mtb FBA inh	3CLpro inhibitor	FadD28 binding	Mtb FBA inh conf	GDH-TPI counter-2	others
COc1cccc(-c2ccc3c(c2)O[C@H](CN(C)C(=O)C2CCC2)[C@@H](C)CN([C@H](C)CO)S3(=O)=O)c1	/	-2	/	/	/	/	/
COc1ccc(/C=N/NC(=O)c2nc(Cl)c(Cl)c(N)c2Cl)cc1COc1ccc(F)cc1F	24	3	29*	-3	-4	4	-2
C[C@@H]1CCCCO[C@@H](CN(C)C(=O)c2ccccc2)[C@@H](C)CN([C@@H](C)CO)C(=O)c2cc(NS(C)(=O)=O)ccc2O1	/	2	/	/	/	/	/
COc1cccc(CN(C)C[C@@H]2OCc3cn(nn3)CCCC(=O)N([C@H](C)CO)C[C@@H]2C)c1	/	1	/	/	/	/	/
CNC(=O)c1cc2c(ccc3ccccc32)o1	11	/	51*	1	-1	127*	102*
C[C@@H]1CN([C@@H](C)CO)S(=O)(=O)c2ccc(-c3ccc(F)cc3)cc2O[C@@H]1CN(C)C(=O)c1ccccc1F	/	-2	/	/	/	/	/
NC(=O)C1CCN(C(=O)CCNS(=O)(=O)c2ccccc2F)CC1	-5	0	37*	/	-1	11	6	GDH-TPI dose=>10
COC(=O)C(C)Oc1cc(C)cc2oc(=O)c3c(c12)CCC3 (configuration not stated)	10	5	74*	-2	-2	+	+
COC(=O)C1=CN(Cc2cccs2)C=C(C(=O)OC)C1c1cccc(OC)c1OC	9	-1	53*	6	-1	82*	75*
COc1ccc(N/N=C(\C#N)C(=N)N2CCOCC2)cc1	-1	/	-8	2	-3	/	/
CCCC#Cc1ccc([C@H]2[C@@H](CO)N(C(=O)C3CCCC3)[C@H]2C#N)cc1	/	-1	/	/	/	/	/
COc1ccc(S(=O)(=O)Nc2ccc3c(c2)[C@@H]2C[C@@H](CC(=O)O)O[C@@H](CO)[C@@H]2O3)cc1	/	-2	/	/	/	/	/
c1cnc2nc(-c3ccc4c(c3)OCO4)cn2c1	16	0	6	0	1	/	/
O=C(O)CCCCCN1C(=O)/C(=C\c2ccc(-c3ccc(Cl)cc3)o2)SC1=S	9	-1	1	-1	1	/	/
Nc1c(-c2ccccc2)n[nH]c1-c1ccccc1	2	0	40*	0	-3	72*	50*
